For orientation: inhibition means the relative decrease from the control value, in per cent.

For 40 compounds, inhibition results are on record in PubChem BioAssay AID434955 (Southern Research Specialized Biocontainment Screening …, 2010).

Values joined by “and” are separate entries in the source; they are usually repeats but may differ in a detail not shown here. Equal entries are not always repeated. Hit rate of the full screen: of about 330,000 compounds, about 880 (0.27%) were called active. Not shown: some 1% with an inconclusive outcome. How the calls were made is not given here. The list is a sample of the results.

The nature of this assay: beta-lactam sensitization of Mtb H37Rv, H37Rv (AID 434955).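 Further: growth measured after seven days incubation then overnight dye step; 0% = bacteria only wells and 100% = bacteria with antibiotic.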 The conditions noted are these: M. tuberculosis H37Rv growth with meropenem, percent inhibition, at 25 µM.
The mark [1] stands for this setting: measured here: primary screen without meropenem.

For the compound `O=C(CCc1nc(-c2ccccc2)no1)Nc1cccc(C(=O)NC2CC2)c1`, the inhibition (stronger effect = higher value) is 1.26% (inactive) and the inhibition under setting [1] stood at 4.5%.
As to `COc1ccc(/C=N/n2c(C)cc(C)cc2=O)cc1`, the inhibition was 3.19% (inactive) (stronger effect = higher value) and -1.76% under setting [1].
Regarding `COC(=O)c1ccc(NS(=O)(=O)c2cc3c4c(c2)C(C)C(=O)N4CCC3)cc1` (stereo not given), the inhibition is -8.75% (inactive) (stronger effect = higher value) and -4.77% under setting [1].
With `CCC1CO/C(=C(\C(=C(Cl)Cl)N2CCOCC2)[N+](=O)[O-])N1` (stereo not given), the inhibition reads like this: (stronger effect = higher value) -17.5% (inactive); under setting [1], -10.3%.
`CCOC(=O)N1CCN(C(=O)C2CCN(S(C)(=O)=O)CC2)CC1`: the inhibition is 2.13% (inactive) (stronger effect = higher value) and -5.28% under setting [1].
With `O=c1[nH]c(=O)n(Cc2ccco2)c2c1C(C(F)(F)F)(C(F)(F)F)N=C(c1ccco1)N2`, the inhibition (stronger effect = higher value) is -12.9% (inactive) and the inhibition under setting [1] is -21.1%.
As to `O=c1c2ccccc2ncn1CCCCOc1ccccc1F`, the inhibition reads like this: (stronger effect = higher value) -1.85% (inactive); under setting [1], 11.4%.
For `Cn1nc(C(F)(F)F)cc1C(=O)O` the same measures were -2.73% (inactive) and 4.91%.
Taken in the same sequence, the figures for `O=C1CC2(CCCC2)Oc2ccc(Cl)cc21` were -2.7% (inactive) and -12.8%.
Take `COc1ccc(C2C(C(C)=O)=C(O)C(=O)N2c2nccs2)cc1` (stereo not given): the inhibition by setting is: (stronger effect = higher value) -8% (inactive); under setting [1], -1.43%.
For `NC(=O)COC(=O)c1sc2cc(F)ccc2c1Cl`, the inhibition reads like this: (stronger effect = higher value) 40.4% (inactive); under setting [1], 37.9%.
In the case of `O=C(NC(Cc1ccccc1)C(=O)O)/C(=C\c1ccccc1)NC(=O)c1ccco1` (stereo not given), the inhibition (stronger effect = higher value) was -13.2% (inactive) and the inhibition under setting [1] was -12.5%.
On to `CN1CCc2nc(SC(C(=O)O)c3ccccc3)c(C#N)c(-c3cccs3)c2C1` (stereo not given), for which the inhibition (stronger effect = higher value) was -5.45% (inactive) and the inhibition under setting [1] was -0.72%.
Take `CCOc1cc(C)ccc1OCc1nnc(SCC(=O)Nc2cccc(C(=O)O)c2)n1-c1ccccc1`: the inhibition by setting is: (stronger effect = higher value) -1.64% (inactive); under setting [1], -0.86%.
Consider `CCOC(=O)c1ccc(NC(=O)C2CC(=O)N(c3ccc4c(c3)OCCO4)C2)cc1` (stereo not given), for which the inhibition runs as follows: (stronger effect = higher value) -4.22% (inactive); under setting [1], 4.56%.
For `O=C(c1ccc(F)cc1)n1c(=S)nc2ccccn21`, the inhibition runs as follows: (stronger effect = higher value) -3.39% (inactive); under setting [1], -1.53%.
As to `CN1CCN(NC(=O)Nc2ccc(Br)cc2)CC1`, the inhibition (stronger effect = higher value) is 5.75% (inactive) and the inhibition under setting [1] came out at 6.69%.
In the case of `CC(=O)C1=C(C)NC(=O)NC1c1ccc2c(c1)OCO2` (stereo not given), the inhibition runs as follows: (stronger effect = higher value) -1.59% (inactive); under setting [1], 7.05%.
In the case of `COc1ccc(NC2CCCN(C(=O)c3ccncc3)C2)cc1` (stereo not given), the inhibition (stronger effect = higher value) is -5.62% (inactive) and the inhibition under setting [1] amounted to 1.6%.
Take `Cc1cc(C)cc(N(CCC#N)C(=O)CN2C(=O)NC3(CCCC3)C2=O)c1`: the inhibition runs as follows: (stronger effect = higher value) -5.09% (inactive); under setting [1], -6.67%.
Taken in the same sequence, the figures for `CC(C)N1CCC(NC(=O)Nc2ccccc2)CC1` were -9.18% (inactive) and -1.81%.
As for `Cc1ccc(NS(=O)(=O)c2ccc(-c3coc(C)n3)cc2)c(C)c1`, the inhibition was -2.05% (inactive) (stronger effect = higher value) and 3.59% under setting [1].
Regarding `COc1ccc(C(=O)NC(C)Cn2nc(C)cc2C)cc1OC1CCN(C(C)=O)CC1` (stereo not given), the inhibition (stronger effect = higher value) is -1.95% (inactive) and the inhibition under setting [1] was -5.6%.
Taken in the same sequence, the figures for `COCCCNC(=O)Cc1ccc(-n2c(C)nc3cccnc32)cc1` were -2.02% (inactive) and -1.03%.
Turning to `O=C(NCCC1=CCCCC1)c1ccc(-n2cncn2)cc1`, the inhibition by setting is: (stronger effect = higher value) 3.02% (inactive); under setting [1], 10.8%.
Taken in the same sequence, the figures for `CC1CCN(S(=O)(=O)c2ccc(NC(=O)C3CC(=O)N(c4ccccc4)C3)cc2)CC1` (stereo not given) were 1.58% (inactive) and 6.16%.
As for `COc1ccc(OC)c(NC(=O)c2cccc(S(=O)(=O)N3CCN(C(C)=O)CC3)c2)c1`, the inhibition by setting is: (stronger effect = higher value) 1.25% (inactive); under setting [1], 1.6%.
Consider `CCc1nn(CCCN2CCN(c3cccc(Cl)c3)CC2)c(=O)n1CCOc1ccccc1`, for which the inhibition by setting is: (stronger effect = higher value) -2.61% (inactive) and 5.29% (inactive); under setting [1], 51.1% and 50%.
As for `COc1ccc(C)c(Cn2c(-c3nonc3N)nc3ccccc32)c1`, the inhibition reads like this: (stronger effect = higher value) -3.23% (inactive); under setting [1], -5.86%.
As for `C=CCSc1ccc(S(=O)(=O)N2CCN(C)CC2)cn1`, the inhibition (stronger effect = higher value) was -0.58% (inactive) and the inhibition under setting [1] stood at 5.36%.
With `Cc1ccc(C(=O)NN(CCC#N)C2=NS(=O)(=O)c3ccccc32)cc1`, the inhibition is -5.01% (inactive) (stronger effect = higher value) and -4.15% under setting [1].
Taken in the same sequence, the figures for `CC(NC(=S)NC1CCCCC1)C(c1ccccc1)N1CCOCC1` (stereo not given) were -1.18% (inactive) and -9.18%.
As for `COC(=O)N/N=C/c1c[n+]([O-])c2ccccc2[n+]1[O-]`, the inhibition by setting is: (stronger effect = higher value) 99.7% (inactive); under setting [1], 100%.
For `Nn1c(SCC(=O)NC2CCCc3ccccc32)nnc1C1CC1` (stereo not given) the same measures were -6.27% (inactive) and -8.89%.
Take `Cn1nnnc1-c1cc(Cl)cc(Cl)c1`: the inhibition is -6.9% (inactive) (stronger effect = higher value) and -5.1% under setting [1].
As to `FC(F)(F)COc1nc(N2CCCCC2)nc(N2CCNCC2)n1`, the inhibition was -3.65% (inactive) (stronger effect = higher value) and -3.73% under setting [1].
With `Cc1ccc(S(=O)(=O)N(C)c2ccc(OCC(=O)OCc3ccc(C#N)cc3)cc2)cc1`, the inhibition reads like this: (stronger effect = higher value) 94.4% (inactive); under setting [1], 93.2%.
Regarding `O=C(c1cc(-c2ccc(Cl)cc2)on1)N1CCN(c2ccccc2)CC1`, the inhibition is, setting by setting: (stronger effect = higher value) 4.32% (inactive); under setting [1], 0.26%.
As to `Nc1c(N(CCO)C(=O)C2CCCCC2)c(=O)[nH]c(=O)n1Cc1ccccc1`, the inhibition by setting is: (stronger effect = higher value) 1.76% (inactive); under setting [1], -2.9%.
In the case of `Cc1ccc(N2CC(C(=O)Nc3cc(Cl)ccc3-n3cncn3)CC2=O)cc1` (stereo not given), the inhibition is, setting by setting: (stronger effect = higher value) -7.41% (inactive); under setting [1], 3.62%.
